Bioassay records (PubChem)
Shown are actives, neighbours in structure and some others; about 1.8% of the full set was active somewhere.
USP7 block = blocks human USP7 ubiquitin-rhodamine cleavage; inhibition, % at 20 µM; purified USP7, Ub-rhodamine cleavage fluorescence; Q93009; 0.3% of 47,000 active; AID 1645854
Target sequence (Q93009 whole entry, looked up): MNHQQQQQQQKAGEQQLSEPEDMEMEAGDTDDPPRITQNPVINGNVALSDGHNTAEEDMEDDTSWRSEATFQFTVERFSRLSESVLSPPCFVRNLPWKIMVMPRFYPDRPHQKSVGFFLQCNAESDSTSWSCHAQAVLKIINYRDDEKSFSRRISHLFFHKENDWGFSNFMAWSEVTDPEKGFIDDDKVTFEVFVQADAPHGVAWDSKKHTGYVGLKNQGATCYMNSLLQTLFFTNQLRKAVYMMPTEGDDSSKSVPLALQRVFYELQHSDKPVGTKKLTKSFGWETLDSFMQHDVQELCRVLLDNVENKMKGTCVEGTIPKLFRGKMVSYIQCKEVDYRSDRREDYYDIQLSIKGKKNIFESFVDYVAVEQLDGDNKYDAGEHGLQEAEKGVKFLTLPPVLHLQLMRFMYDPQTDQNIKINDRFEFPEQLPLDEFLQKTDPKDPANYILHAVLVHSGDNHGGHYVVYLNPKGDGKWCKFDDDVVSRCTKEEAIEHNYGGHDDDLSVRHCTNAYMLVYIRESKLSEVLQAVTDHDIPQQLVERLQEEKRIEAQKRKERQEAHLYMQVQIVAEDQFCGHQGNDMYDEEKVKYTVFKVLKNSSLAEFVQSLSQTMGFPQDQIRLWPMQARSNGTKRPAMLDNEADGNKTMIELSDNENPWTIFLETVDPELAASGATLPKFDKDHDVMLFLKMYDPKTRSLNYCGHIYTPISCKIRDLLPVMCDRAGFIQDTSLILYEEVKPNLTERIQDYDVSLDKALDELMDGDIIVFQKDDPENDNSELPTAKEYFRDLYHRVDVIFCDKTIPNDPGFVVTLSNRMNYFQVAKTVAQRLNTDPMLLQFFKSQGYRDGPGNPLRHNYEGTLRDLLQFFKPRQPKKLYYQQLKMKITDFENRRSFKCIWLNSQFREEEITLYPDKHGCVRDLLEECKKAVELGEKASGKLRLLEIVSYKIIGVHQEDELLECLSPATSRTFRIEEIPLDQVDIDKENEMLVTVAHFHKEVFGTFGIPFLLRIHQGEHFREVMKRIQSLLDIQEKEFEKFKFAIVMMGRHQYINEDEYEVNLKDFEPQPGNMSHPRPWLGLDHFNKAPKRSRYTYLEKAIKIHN
OTUD3 block = inhibitors of human OTUD3 deubiquitinase | purified OTUD3, Ub-rhodamine fluorescence, 2 h | 0.7% of 47,000 active | inhibition, % at 25 µM | Q5T2D3 | AID 1645858
USP10 inh = human USP10 deubiquitinase inhibition | Q14694 | purified USP10, Ub-rhodamine fluorescence, 60 min | inhibition, % at 20 µM | 1.1% of 47,000 active
UCHL1 block = inhibitors of human UCHL1 deubiquitinase; P09936; purified UCHL1, Ub-rhodamine cleavage fluorescence; inhibition, % at 20 µM; 0.2% of 47,000 active
The depositor's hits bear a star. No stated cut-off is given here; in the data, active means inhibition above about 30%; inactive means the rest.

How did CC1NC(=O)C(CC(N)=O)NC(=O)C(C(C)O)NC(=O)C(C(C)C)NC(=O)C(C(C)C)NC(=O)C(NC(=O)CC(O)CCCCCCCCCCCCN=C(N)N)C(C)OC1=O (stereo not given) do in these assays?
USP7 block: 0; OTUD3 block: 83*; USP10 inh: 2; UCHL1 block: 1

Results for CC(C)(C)n1ncc2c(=O)n(CC(=O)N3CCCc4ccccc43)cnc21 ?
USP7 block: 45*; OTUD3 block: 1; USP10 inh: -6; UCHL1 block: -2

How did NS(=O)(=O)c1cccc(NS(=O)(=O)c2ccc(/C=C/C(=O)OCC(=O)c3ccc(Br)cc3)cc2)c1 do in these assays?
USP7 block: 14; OTUD3 block: 5; USP10 inh: 41*; UCHL1 block: 5

Results for O=C1C(=O)N(c2nc3ccc(F)cc3s2)C(c2ccc(F)cc2)/C1=C(\O)c1ccc(F)cc1 (stereo not given) ?
USP7 block: 15; OTUD3 block: -29; USP10 inh: 61*; UCHL1 block: 2

Results for O=C1NC(=O)/C(=C/c2ccc(OC(=O)c3ccc(Cl)cc3Cl)cc2)N1 ?
USP7 block: 5; OTUD3 block: 21; USP10 inh: 45*; UCHL1 block: 4

How did O=C(Cn1c(=O)n(Cc2ccccc2)c(=O)c2ncccc21)NCc1ccccc1Cl do in these assays?
USP7 block: 33*; OTUD3 block: -6; USP10 inh: 51*; UCHL1 block: 9

What do the screens show for `CCOc1cccc(-c2noc(-c3nn(-c4cccc(C)c4)ccc3=O)n2)c1`?
USP7 block: -2; OTUD3 block: 0; USP10 inh: 9; UCHL1 block: 8

Results for COc1ccc2[nH]cc(CCN=C(NC(=O)C(C)C)Nc3nc(C)cc(C)n3)c2c1 ?
USP7 block: 4; OTUD3 block: 1; USP10 inh: -1; UCHL1 block: 6

Results for CC1=C(O)C(=O)C(C2=C(O)C(=O)C(C)=C(O)C2=O)=C(O)C1=O ?
USP7 block: -132; OTUD3 block: 23; USP10 inh: -1; UCHL1 block: 5

How did C#CCOc1cccc(CN2CCC([C@@H]3C[C@H](C(F)(F)F)n4ncnc4N3)CC2)c1 do in these assays?
USP7 block: 5; OTUD3 block: 4; USP10 inh: 0; UCHL1 block: 0

What do the screens show for `CCOc1cccc(-c2noc(-c3nn(-c4ccccc4)ccc3=O)n2)c1`?
USP7 block: 21; OTUD3 block: 40*; USP10 inh: 24; UCHL1 block: 7

How did Cc1ccc(N2CC(c3nc4ccccc4n3CCCCOc3ccccc3)CC2=O)cc1 (stereo not given) do in these assays?
USP7 block: 13; OTUD3 block: 26; USP10 inh: 11; UCHL1 block: 8

How did CC(C)(NC(=O)Cc1ccccc1)c1nc2c(c(C(N)=O)n1)OCO2 do in these assays?
OTUD3 block: 11; USP10 inh: 0; UCHL1 block: 1

What do the screens show for `CCCCCCCCCc1cc(OC(=O)c2c(CCCCCCCCC)cc(O)cc2O[C@@H]2O[C@H](CO)[C@@H](O)[C@H](O)[C@H]2O)cc(O)c1C(=O)O`?
USP7 block: 100*; OTUD3 block: 101*; USP10 inh: 97*; UCHL1 block: 84*

What do the screens show for `CN(C)CCNC(=O)c1ccc2ccc(N3CCN(c4ncccn4)CC3)n2c1`?
USP7 block: -8; OTUD3 block: -10; USP10 inh: -9; UCHL1 block: -9

Results for COc1ccc(/C=C/C(=O)N2CCc3ccccc32)cc1S(=O)(=O)N1CCOCC1 ?
USP7 block: 4; OTUD3 block: 54*; USP10 inh: -3; UCHL1 block: 4

Results for Cc1cnc(C(=O)N2CC[C@@H]3CN(C)S(=O)(=O)[C@@H]3CC2)cn1 ?
USP7 block: 3; OTUD3 block: 15; USP10 inh: 0; UCHL1 block: 3

How did COc1ccc([C@H]2Oc3cc(OC)cc(O)c3C(=O)[C@@H]2[C@@H]2C(=O)c3c(O)cc(O)cc3O[C@H]2c2ccc(OC)cc2)cc1 do in these assays?
USP7 block: 26; OTUD3 block: 11; USP10 inh: 68*; UCHL1 block: 10

What do the screens show for `CC(=O)C1=C(O)[C@@]2(O)C(=O)c3c(c(C)c4ccc(C)c(O)c4c3O)C[C@H]2[C@@H](N)C1=O`?
USP7 block: 50*; OTUD3 block: 51*; USP10 inh: -3; UCHL1 block: 53*

Results for C/C=C/C=C/C=C/C=C/C=C/C=C/C=C/C(=O)N(C)C1C(=O)NC(CC(C)C)C(=O)NC(C)C(=O)NC(C)C(=O)NC(CCC(N)=O)C(=O)OC1C (stereo not given) ?
USP7 block: -49; OTUD3 block: -77; USP10 inh: -3; UCHL1 block: -51

Results for Oc1cc(OCCN2CCOCC2)ccc1-c1[nH]ncc1-c1ccc(Cl)cc1 ?
USP7 block: 0; OTUD3 block: -4; USP10 inh: 2; UCHL1 block: 4

What do the screens show for `Cc1cc(C(=O)Nc2ccc3nc(N4CCN(c5ncccn5)CC4)cc(C)c3c2)ccc1[N+](=O)[O-]`?
USP7 block: 3; OTUD3 block: -3; USP10 inh: 3; UCHL1 block: 5

What do the screens show for `COc1cc(O)c2c(c1C)C(C)(C(C)=O)OC2=O` (stereo not given)?
USP7 block: 2; OTUD3 block: 5; USP10 inh: -6; UCHL1 block: 1

Results for COc1ccc(C(=O)Nc2nc3n(n2)C(c2ccccc2)CC(=O)N3)cc1 (stereo not given) ?
USP7 block: 8; OTUD3 block: 20; USP10 inh: 17; UCHL1 block: 3

How did Cc1ccc(NC(=O)Cc2nnc3cc(-c4nc(C)no4)ccn23)cc1 do in these assays?
USP7 block: 39*; OTUD3 block: 30*; USP10 inh: 46*; UCHL1 block: 6

Results for COc1ccc(CSc2nnc(-c3ccccn3)n2-c2ccc(OC)cc2)cc1 ?
USP7 block: 1; OTUD3 block: 7; USP10 inh: -1; UCHL1 block: 0

How did O=C(CN1C(=O)c2cccc3cccc1c23)NCCSCc1ccc(Cl)c(Cl)c1 do in these assays?
USP7 block: 1; OTUD3 block: 8; USP10 inh: 40*; UCHL1 block: -4

Results for Cc1cc(C)c(NC(=O)Cc2sc(Nc3ccc(C)c(C)c3)nc2O)c(C)c1 ?
USP7 block: 12; OTUD3 block: 10; USP10 inh: 35*; UCHL1 block: -1

Results for Cc1cccc(C(=O)Nc2cccc(SC(C(=O)Nc3ccc(O)c(C(=O)O)c3)c3ccccc3)c2)c1 (stereo not given) ?
USP7 block: 27; OTUD3 block: 8; USP10 inh: 31*; UCHL1 block: 25

Results for Cc1ccc(N2CC(c3nc4ccccc4n3CCOc3cccc(C)c3)CC2=O)cc1 (stereo not given) ?
USP7 block: 32*; OTUD3 block: 12; USP10 inh: 69*; UCHL1 block: 5

How did COc1ccc(NC(=O)Cn2c(=O)n(-c3ccc(CC(=O)NCc4ccco4)cc3)c(=O)c3ccccc32)cc1Cl do in these assays?
USP7 block: 0; OTUD3 block: 9; USP10 inh: 61*; UCHL1 block: 20

Results for Cc1ccc(S(=O)(=O)Nc2nc(-c3ccc4c(c3)NC(=O)C(C)O4)c(C)s2)cc1 (stereo not given) ?
USP7 block: 13; OTUD3 block: 13; USP10 inh: 41*; UCHL1 block: 4

What do the screens show for `Cc1cccc(NC(=O)C(Sc2ccc(NC(=O)c3ccccc3C(=O)O)cc2)c2ccccc2)c1` (stereo not given)?
USP7 block: -6; OTUD3 block: -37; USP10 inh: 13; UCHL1 block: -1
